# Source: the supplement of paper PMC13380429
# System: Vero E6 infected with SARS-CoV-2
# Assay: morphology score (similarity to uninfected cells); higher = more like uninfected cells
# Conditions: 24 h
row,Structure (SMILES),morphology score
1,Nc1nccc(/C=C/c2ccccc2)n1 (10 µM),0.324
2,O=C(O)CCc1nc(-c2ccccc2)c(-c2ccccc2)o1 [oxaprozin] (10 µM),-0.00592
3,O=C1CNC(=O)CN1 [piperazinedione] (0.833333 µM),0.0804
4,O=C(NC1CCOCC1)c1ccc(-c2cc(-c3c[nH]nc3-c3ccccn3)ccn2)cc1 (10 µM),-0.0411
5,Cn1cnc(N)c2ncnc1-2 [3-methyladenine] (10 µM),0.258
6,CCCC[C@@]1(C2CCCC2)Cc2cc(OCCCC(=O)O)c(Cl)c(Cl)c2C1=O (10 µM),-0.08
7,CCCOc1ccc(S(=O)(=O)N2CCN(CCO)CC2)cc1-c1nc2c(CCC)cn(CC)c2c(=O)[nH]1 [mirodenafil] (10 µM),0.127
8,C[C@]12CCC(=O)C=C1C=C[C@@H]1[C@@H]2CC[C@@]2(C)[C@H]1CC[C@@]2(O)CCC(=O)O [potassium-canrenoate] (10 µM),-0.166
9,CN1[C@@H]2CC[C@H]1C[C@@H](OC(=O)[C@H](CO)c1ccccc1)C2 [hyoscyamine] (10 µM),0.139
10,CC(C)(C)NC[C@H](O)COc1nsnc1N1CCOCC1 [timolol] (10 µM),-0.002
11,CCN1CCN(c2ccc(Nc3cc(N(C)C(=O)Nc4c(Cl)c(OC)cc(OC)c4Cl)ncn3)cc2)CC1 (0.833333 µM),-0.0528
12,CCC(=O)NS(=O)(=O)c1ccc(-c2c(-c3ccccc3)noc2C)cc1 [parecoxib] (10 µM),0.0867
13,CCCN(CCc1cccs1)[C@H]1CCc2c(O)cccc2C1 [rotigotine] (10 µM),-0.0144
14,"O=C(O)c1cc(O)c2c(Cl)cc(Cl)cc2n1 [5,7-dichlorokynurenic-acid] (10 µM)",-0.0314
15,CCc1c(C(=O)NCCc2ccc(N3CCCCC3)cc2)[nH]c2ccc(Cl)cc12 (10 µM),-0.0889
16,NS(=O)(=O)c1nn2cc(-c3ccccc3)nc2s1 (10 µM),0.289
17,N#CSc1cc(SC#N)c(N)nc1N (0.833333 µM),0.125
18,Cc1cc(N2CCOCC2)ccc1Nc1nc(NC2CCCCC2)c2nc[nH]c2n1 (10 µM),-0.0587

row,Structure (SMILES),morphology score
1,CCCCc1nc(Cl)c(C(=O)O)n1Cc1ccc(-c2ccccc2-c2nn[nH]n2)cc1 [carboxylosartan] (10 µM),-0.00666
2,CC(C)NC[C@@H](O)c1ccc(O)c(O)c1 (racemic) [isoprenaline] (0.833333 µM),0.241
3,COc1ccc(CNC(=O)Nc2ncc([N+](=O)[O-])s2)cc1 (10 µM),-0.141
4,C[C@H](Cc1ccc(O)c(O)c1)[C@@H](C)Cc1ccc(O)c(O)c1 [masoprocol] (10 µM),0.0645
5,O=C(c1cc(S(=O)(=O)Nc2ccccc2F)c(F)cc1Cl)N1CCN2CCC[C@@H]2C1 (10 µM),0.0625
6,CC(C)NC(=O)c1ccc(C#Cc2ccncc2)cn1 (10 µM),0.0135
7,CN[C@H]1CN(c2ccc3c(=O)c(C(=O)O)cn(-c4nccs4)c3n2)C[C@@H]1OC [voreloxin] (0.833333 µM),0.068
8,CCc1cccc(N(C)C(=N)Nc2cccc3ccccc23)c1 [aptiganel] (10 µM),0.0916
9,Fc1ccc(-c2c3cccc(C(F)(F)F)c3nn2Cc2ccc(F)cc2Cl)cc1 (10 µM),0.289
10,O=C1OC2(c3ccc(O)cc3Oc3cc(O)ccc32)c2ccccc21 [fluorescein] (10 µM),0.0519
11,CC(O)CN1CCN(CC(=O)[O-])CCN(CC(=O)[O-])CCN(CC(=O)[O-])CC1.[Gd+3] (stereo unspecified) [gadoteridol] (10 µM),-0.0781
12,O=C(O)c1cc(N2N=C(C(F)(F)F)/C(=C/c3ccc(-c4ccccc4)o3)C2=O)ccc1Cl (10 µM),0.185
13,CS(=O)(=O)N1CCN(Cc2cc3nc(-c4cccc5[nH]ncc45)nc(N4CCOCC4)c3s2)CC1 (10 µM),-0.319
14,FC(F)(F)C(F)(F)C(F)(F)C(F)(F)C(F)(F)C(F)(F)C(F)(F)C(F)(F)Br [perflubron] (10 µM),0.0887
15,NC[C@@](O)(c1ccc(Cl)cc1)c1ccc(-c2cn[nH]c2)cc1 (10 µM),0.174
16,COCCNC(=O)Cn1cnc([N+](=O)[O-])n1 [sanazole] (10 µM),0.122
17,CC(=O)[C@H]1CC[C@H]2[C@@H]3CC=C4C[C@@H](O)CC[C@]4(C)[C@H]3CC[C@]12C [pregnenolone] (10 µM),-0.283
18,CN1CCN(C(=O)C2C(C(=O)O)[C@H]3CC[C@@H]2O3)CC1 (stereo partly specified) (10 µM),0.0648
